A selection: hits, their analogues and other compounds. The true share with any hit is near 19%.
IL-1B inflam inh – qHTS for Inhibitors of Inflammasome Signaling: IL-1-beta AlphaLISA Primary Screen; 4.7% of 360,000 active; activity change, % at 57.5 µM; THP-1 LPS/ATP IL-1B secretion, AlphaLISA, 16 h; hits give low values; in the data active means activity change below about -50%; inconclusive means mostly about -30% to -49%
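Secreted IL-1B measured by AlphaLISA bead assay after 16 h compound exposure of THP-1 cells; compounds (final up to 57.5 uM) added 1 h before LPS (250 ng/mL) and ATP (1.25 mM) stimulation; lower signal means less secretion.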
TDP1 cell CPT – qHTS for Inhibitors of human tyrosyl-DNA phosphodiesterase 1 (TDP1): qHTS in cells in presence of CPT. chicken DT40 Tdp1-/-;hTDP1 cells + 20 nM CPT, ATP luminescence, 48 h. Potency, µM (top dose mostly 46.2 µM), without a hit: at the top dose activity change, negative = growth inhibition, actives largely listed as inhibitors. 12% of 420,000 active. AID 686979, 2013; further: potency means the concentration at half of the fitted maximal effect; nearly all actives have a fitted effect of over 55% in size
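Cell growth measured by CellTiter-Glo luminescence after a minimum 48 h, 37 C compound exposure with 20 nM CPT in Tdp1-knockout DT40 cells stably expressing hTDP1, seeded 400/well; qHTS titration format.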
TDP1 cell noCPT – qHTS for Inhibitors of human tyrosyl-DNA phosphodiesterase 1 (TDP1): qHTS in cells in absence of CPT; 15% of 420,000 active; Potency, µM (series often up to 46.2 µM), without a hit: top-dose activity change, negative = growth inhibition, actives largely listed as inhibitors; AID 686978, 2013; DT40 Tdp1-/- hTDP1 cells, no CPT, ATP luminescence, 48 h; further: potency means the concentration at half of the fitted maximal effect; nearly all actives have a fitted effect of over 55% in size
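Luminescent ATP content (CellTiter-Glo) served as the growth readout. Knockout chicken DT40 cells expressing human TDP1 were exposed to compounds without camptothecin for a minimum 48 hr at 37 °C.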
HT1080NT lethal – qHTS for induction of synthetic lethality in tumor cells producing 2HG: qHTS for the HT-1080-NT fibrosarcoma cell line; HT-1080-NT fibrosarcoma viability, CellTiter-Glo ATP luminescence, 48 h; Potency, µM (highest dose often 46.1 µM), inactives show at the top dose activity, negative = less viability, usual class: cytotoxic; 1.6% of 360,000 active;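 further: NT is the 2HG producing partner of a matched IDH1 knockdown line; potency means the concentration at half of the fitted maximal effect; 0% = DMSO-treated cells and -100% = media-only wells without cells; nearly all actives have a fitted effect of over 55% in size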
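Fibrosarcoma NT cells, 750 per well in 5% FBS RPMI, were exposed to compound for 48 hours. Viability: CellTiter-Glo luminescence.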
HT1080 IDH1KD tx – qHTS for induction of synthetic lethality in tumor cells producing 2HG: qHTS for the HT-1080-IDH1KD cell line. HT-1080 IDH1 knockdown viability, ATP luminescence, 48 h. Potency, µM (top dose mostly 46.1 µM), for the others: top-dose activity, negative = toxicity, actives largely listed as cytotoxic. 2% of 360,000 active. AID 686971, 2013;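 further: potency means the concentration at half of the fitted maximal effect; 0% = DMSO wells and -100% = cell-free medium wells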
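Knockdown cells (IDH1KD HT-1080) received compounds 2 h after plating at 750 cells/well and were kept 48 h at 37 °C in 5% FBS RPMI. A CellTiter-Glo luminescence read gave % activity for curve fitting.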
* hit, by the source's call; ? = inconclusive; . = no result shown. Unless noted, the call rests on the fitted dose curve; in most records, active means well fitted curve in the direction sought with a large enough effect; inconclusive means small, poorly fitted or top-dose-only effect, or another doubt; inactive means no such curve, though single readings can be large; an effect the other way counts as inactive or inconclusive. Unless noted, on the % scale 0 is the no-effect control and ±100 the full control effect.

SMILES | IL-1B inflam inh | TDP1 cell CPT | TDP1 cell noCPT | HT1080NT lethal | HT1080 IDH1KD tx
CC1Cc2ccccc2N1C(=O)COC(=O)CCc1nc2ccccc2c(=O)[nH]1 (centres undefined) | -14 | 29µM* | 18µM* | -6% | 5%
CC(Oc1ccccc1Cl)C(=O)Nc1ccc(S(=O)(=O)N2CCN(C)CC2)cc1 (centres undefined) | -55* | ? | ? | ? | ?
CCCCn1c(N)c(N(CC)C(=O)c2cc3c(s2)CCCCC3)c(=O)[nH]c1=O | -3 | -16% | -7% | -2% | -7%
CCOC(=O)Cn1nc(-c2ccccc2)c(-c2ccccc2)nc1=O | 17 | -1% | -8% | 8% | 1%
COc1ccc(S(=O)(=O)Cc2ccc(C(=O)NC3CCCCCC3)o2)cc1 | -5 | 15µM* | ? | 19% | -1%
CCN(CC)S(=O)(=O)c1cccc(C(=O)N/N=C/c2cccc(O)c2O)c1 | 0 | 3.7µM* | 4.6µM* | ? | ?
COc1cccc(N2CCN(C(=O)c3cccn3-c3nnc(N4CCCCC4)s3)CC2)c1 | . | 15µM* | ? | . | .
CSCC[C@@H](CO)NC(=O)[C@H]1O[C@@H](n2ccc(=O)[nH]c2=O)[C@H](O)[C@@H]1O | 19 | -10% | -7% | 21% | 1%
O=c1cccc2n1Cc1cc3ccccc3nc1-2 | -4 | ? | ? | -4% | 0%
COc1ccc(S(=O)(=O)NCC(c2cccs2)S(=O)(=O)c2ccc(C)cc2)cc1F (centres undefined) | . | ? | 16µM* | . | .
Cc1c(C(=O)NC(C)CN2CCCCC2)oc2ccccc12 (centres undefined) | -5 | -12% | -17% | 5% | 5%
CCSc1ncc(Cl)c(C(=O)Nc2nc3ccc(OC)cc3s2)n1 | . | -22% | -21% | . | .
CCc1ccc(C(=O)COC(=O)c2ccc(Cl)nc2)cc1 | -7 | -16% | -27% | 22% | 18%
CCN1CCN(c2ncc(C(=O)Nc3cc(Cl)ccc3OC)c3ccccc23)CC1 | . | ? | ? | -30% | ?
CN(C)c1ccc(/C=C/c2nc3ccccc3c(=O)n2CCO)cc1 | -9 | 18µM* | 16µM* | -25% | ?
Cc1ccc(CNCc2cc3c(C(C)(C)C)nn(-c4ccccc4)c3[nH]c2=O)cc1 | -85* | ? | 25µM* | ? | ?
CCN(CC)c1ccc(CNCc2cccs2)cc1 | ? | 16µM* | 21µM* | -13% | -25%
CCOc1ccc(CCNC(=O)c2cc(-c3ccccc3)c(N3CCOCC3)s2)cc1 | -18 | ? | 29µM* | -14% | 3%
COC(=O)C1CN(C(=O)C(C)Oc2ccccc2Cl)c2ccccc2O1 (centres undefined) | 37 | 6% | -4% | 6% | 0%
CCC1(c2ccccc2)NC(=O)N(CC(=O)Nc2ccccc2N2CCCC2)C1=O (centres undefined) | 9 | ? | -19% | -3% | -17%
OC(COc1ccc2c(c1)CCC2)Cn1cnc2ccccc21 (centres undefined) | 1 | 10µM* | 18µM* | -15% | -26%
CN1/C(=C\C(=O)CSc2ncn[nH]2)C(C)(C)c2ccccc21 | 15 | ? | ? | 10% | -6%
OCC1(Cc2cccc(C(F)(F)F)c2)CCN(Cc2cc3ccccc3o2)CC1 | -136* | ? | 16µM* | 21µM* | 18µM*
Cc1ccc(S(=O)(=O)N2CCOCC2)cc1NC(=O)CNCc1ccc(Cl)cc1Cl | -4 | ? | 16µM* | -8% | -14%
CCNc1c([N+](=O)[O-])c(=O)oc2ccccc12 | 4 | 17% | 12% | 10% | 13%
SMILES | IL-1B inflam inh | TDP1 cell CPT | TDP1 cell noCPT | HT1080NT lethal | HT1080 IDH1KD tx
CS(=O)(=O)Nc1cccc(-c2cncnc2NCc2ccccc2)c1 | . | -3% | 10% | . | .
COc1cc(/C=C/c2c([N+](=O)[O-])c(=O)n(C)c(=O)n2C)cc(OC)c1OC | -5 | ? | ? | -10% | ?
CC1CCc2c(sc3nnn(CC(=O)Nc4ccccc4Cl)c(=O)c23)C1 (centres undefined) | . | ? | 16µM* | . | .
Cc1ccc(C)c(NC(=O)Cn2cc(C(=O)C3CC3)c3ccccc32)c1 | 7 | ? | ? | -12% | -21%
O=C(NC(c1ccc(Cl)cc1)c1ccsc1)C1CCN(Cc2ccc(Oc3ccccc3)cc2)CC1 (centres undefined) | -63* | 2.6µM* | 2.6µM* | 15µM* | 12µM*
COc1ccc(CCn2c(=N)c(C(=O)N3CCN(C)CC3)cc3c(=O)n4ccccc4nc32)cc1 | -54* | ? | -24% | -2% | 0%
O=C(NC1CCCC1)C1CCN(c2cnccn2)CC1 | 7 | -5% | 14% | -5% | 1%
COc1cc(C2c3c(oc4ccccc4c3=O)C(=O)N2c2nnc(C(C)C)s2)cc(OC)c1OC (centres undefined) | . | -4% | -23% | . | .
CCc1cc(-c2onc(C)c2-c2cscn2)c(O)cc1OC | -2 | ? | ? | -17% | -18%
Cc1nc(N2CCN(Cc3ccc4c(c3)OCO4)CC2)c2cc(-c3ccccc3)sc2n1 | -62* | 18µM* | 23µM* | 0% | -2%
Cc1ccc(C(=O)NCC(=O)OCC(=O)/C=C2\N(C)c3ccccc3C2(C)C)cc1C | 38 | 16µM* | ? | -2% | 1%
Cc1ccc(S(=O)(=O)c2nc(-c3ccco3)oc2N2CCC(C)CC2)cc1 | -74* | ? | ? | -2% | -5%
Cc1ccc([N+](=O)[O-])cc1NC(=O)c1ccc2c(c1)OCO2 | 0 | 11% | 3% | 14% | 1%
O=C(Nc1ccc(C(=O)N2CCCCC2)cc1)c1ccccc1 | -13 | -15% | -18% | -11% | -18%
Cc1ccc(NC(=O)c2cc(S(=O)(=O)NCCC3=CCCCC3)ccc2F)cc1F | -77* | ? | 16µM* | ? | ?
CC1CCN(CCCNC(=O)c2ccc3c(Cl)c4c(nc3c2)CCCC4)CC1 | . | 13µM* | 3.7µM* | ? | 21µM*
O/N=C\c1ccc2noc(-c3ccc(Cl)cc3)c2c1 | 25 | -14% | -27% | -3% | -6%
